According to PubChem BioAssay (EPA / NIEHS):
Activity calls are given as the source filed them. How the source made its calls: active means hit-call score of the fitted dose curve at least 0.9, where 1 is the maximum; inactive means score below 0.9.

Each molecule was assayed on Fatty Acid-Binding Protein 1 (FABP1), FABP1 (gene 2168) (assay: LTEA_HepaRG_FABP1: Life Technologies and Expression Analysis (LTEA) Assay for Fatty Acid-Binding Protein 1 (FABP1) using HepaRG (AID 2283494)). Details: mRNA level, 48 h; actives raise or lower the signal.
Experimental: LTEA_HepaRG is a cell based, multiplexed-readout assay that uses HepaRG, a human liver cell line, with measurements taken at 48 hours after chemical dosing on a 96-well plate.LTEA_HepaRG_FABP1 is one of 102 assay component(s) measured in the LTEA HepaRG cell culture assay. It is a marker of Steatosis.Data from the assay component LTEA_HepaRG_FABP1 was analyzed into 1 endpoint. This assay endpoint, LTEA_HepaRG_FABP1, was analyzed with bidirectional fitting relative to DMSO as the negative control and baseline of activity. Using a type of inducible reporter, measures of mRNA induction for gain or loss-of-signal activity can be used to understand regulation of transcription factor activity. To generalize the intended target to other relatable targets, this assay endpoint is annotated to the transporter intended target family, where the subfamily is fatty acid carrier protein.
A total of 1060 chemcials from the ToxCast library were tested in eight-point concentration-response experiments. Cell culture and cytotoxicity assays were conducted at Thermo Fisher Scientific's Custom Services facility (Madison, WI). A single lot of human HepaRG cells (Thermo Fisher Scientific, Frederick, MD) was used for the cell culture experiments. 96-well format collagen type I coated plates of human HepaRG cells were prepared using established methods. Briefly, cryopreserved HepaRG cells were thawed, plated at a density of approximately 100,000 cells/well in HepaRG Thaw, Plate, and General Purpose media (HPRG770, Thermo Fisher Scientific), and incubated for 48 hours. 0.5% DMSO was selected as vehicle control to balance the requisite need of DMSO in HepaRG cultures to maintain differentiation (for example, baseline metabolism, proportions of hepatocytes vs. cholangiocytes), while enabling further hepatic receptor pathway activation (for example, PXR and CAR) in response to chemical exposure. 48 hours after plating, the culture medium was replaced with HepaRG Serum-Free Incudtion Media. Cells were exposed to each test chemical in duplicate and maintained in CO2 incubators for another 48 hours. Chemical plates were thawed to room temperature and 200x concentrations of treatment groups were prepared. 8-point conentration-reponse curves were made with the highest exposure at 100 uM, followed by half-log dilutions, all in 0.5% DMSO. Each test plate contained variouse controls, induction positive controls (1mM phenobarbital), cytotoxicity positive controls ([…] aflatoxin B1), vehicle controls (0.5% DMSO), and total lysis controls (0.5% DMSO). Cell morphology images were taken using an Essen IncuCyte FLR automated microscope, with six 96-well plates imaged in about 24 minutes. Images were captured and exported and JPEG files. Spent culture media was transfered to black-well plates for the LDH assay, and remaining media was sorted at -80 C for later use. Cells were treated with RLT buffer and frozen until shipped for gene expression analysis. Total RNA was isolated from the cell suspension in 75 uL of Buffer RLT (Qiagen, Germantown, MD 20874) by Quintiles/Expression Analysis (Durham, NC) using a custom isolation procedure. Total RNA from each plate well was transferred to a preamplification plate. Fluidigm's 96.96 Dynamic ArrayTM (Fluidigm, Amsterdam, the Netherlands) technology was used for gene expression analyses by quantitative reverse transcription polymerase chain reaction (qRT-PCR, performed by Quintiles/Expression Analysis, Durham, NC)89. Standard TaqManTM Assays (Applied Biosystems/ThermoFisher Scientific, Foster City, CA) were used to assess the expression of 93 genes selected based on their selectivity and sensitivity to important hepatic receptors known to be modulated by environmental chemicals; importance in human hepatocyte functionality; and hepatotoxicity. […]

Row | SMILES | outcome | AC50
1 | CC(C)CC(C)(O)C#CC(C)(O)CC(C)C (stereo not given) | inactive | –
2 | COc1ccc(-n2nc(C(F)F)cc2-c2ccc(S(C)=O)cc2)cc1 (stereo not given) | inactive | –
3 | CC(=O)c1ccc2c(c1)[C@H](NC(=O)c1ccc(F)cc1)[C@@H](O)C(C)(C)O2 | inactive | –
4 | O=C1CCCCCN1 | inactive | –
5 | CC(C)CCCCCCCOC(=O)CCCCC(=O)OCCCCCCCC(C)C | inactive | –
6 | CCCCCCc1ccc(O)cc1O | inactive | –
7 | O=c1[nH]c2ccc(S(=O)CCN3CCC(Cc4ccc(F)cc4)CC3)cc2o1 (stereo not given) | – | 80.3 µM (active)
8 | O=C1OC(=O)C2C3C=CC(C3)C12 (stereo not given) | inactive | –
9 | CCCCCCCCO | inactive | –
10 | COC(=O)c1ccccc1O | inactive | –
11 | CC1(C)C(=O)N(Br)C(=O)N1Br | inactive | –
12 | Cc1ccc(O)cc1 | inactive | –
13 | CCCCCCCCCCCCCCCO | inactive | –
14 | CCOC(=O)c1ccc(C2CCC(NC[C@H](O)COc3ccc(O)c(NS(C)(=O)=O)c3)CC2)cc1 (stereo not given in full) | inactive | –
15 | CC(=O)OCCC(C)C | inactive | –
16 | Cn1cnc([N+](=O)[O-])c1Sc1ncnc2nc[nH]c12 | – | 27 µM (active)
17 | COCCOc1cc2cc(C(=O)NC3CCN(C(C)C)CC3)n(CC(=O)Nc3ccc(Cl)cn3)c2cn1 | – | 34.9 µM (active)
18 | CCOC(=O)COc1ccc2c(c1)CC(NCC(O)c1cccc(Cl)c1)CC2 (stereo not given) | – | 45.8 µM (active)
19 | CCCCCCCCCCCCc1ccccc1 | inactive | –
20 | NC(=O)NO | inactive | –

Row | SMILES | outcome | AC50
21 | C1N2CN3CN1CN(C2)C3 | inactive | –
22 | CCc1cc(SCc2sc(-c3ccc(C(F)(F)F)cc3)nc2CN2CCN(c3ccc(OC)cc3)CC2)ccc1OCC(=O)O | – | 76.8 µM (active)
23 | On1ccccc1=S | inactive | –
24 | CCOc1cccc(-n2cc(C(=O)N3CCN(c4cc(C(=O)O)c5ccccc5c4)CC3)nc2-c2ccc(C)cc2)c1 | – | 30.2 µM (active)
25 | CC[C@H]1OC(=O)[C@H](C)[C@@H](O[C@H]2C[C@@](C)(OC)[C@@H](O)[C@H](C)O2)[C@H](C)[C@@H](O[C@@H]2O[C@H](C)C[C@H](N(C)C)[C@H]2O)[C@](C)(O)C[C@@H](C)C(=O)[C@H](C)[C@@H](O)[C@]1(C)O | inactive | –
26 | O=C(NS(=O)(=O)/C=C/c1ccccc1)c1ccc(F)cc1Cl | – | 2.67 µM (active)
27 | Cc1ccc(S(=O)(=O)O)cc1C | inactive | –
28 | CCCC(=O)OCC | inactive | –
29 | O=P(OC(CCl)CCl)(OC(CCl)CCl)OC(CCl)CCl | – | 72.9 µM (active)
30 | CCC(C)(C)C(=O)O[C@H]1C[C@@H](C)C=C2C=C[C@H](C)[C@H](CC[C@@H]3C[C@@H](O)CC(=O)O3)[C@H]21 | – | 5.7 µM (active)
31 | O=C1CCC(N2C(=O)c3ccccc3C2=O)C(=O)N1 (stereo not given) | inactive | –
32 | CN(C)c1ccc(N=NS(=O)(=O)O)cc1 | – | 50 µM (active)
33 | O=C(O)c1cccc(Oc2ccccc2)c1 | – | 50 µM (active)
34 | COCCOCCOCCOC | inactive | –
35 | CC(C)=CCCC(C)CCO (stereo not given) | inactive | –
36 | C[C@](N)(Cc1ccc(O)c(O)c1)C(=O)O | inactive | –
37 | CC[C@H](C)C(=O)O[C@H]1C[C@@H](C)C=C2C=C[C@H](C)[C@H](CC[C@@H]3C[C@@H](O)CC(=O)O3)[C@H]21 | – | 13.2 µM (active)
38 | CC(C)=CCC/C(C)=C/CO | inactive | –
39 | CCNc1ccccc1 | inactive | –
40 | O=C(O)c1cc(N=Nc2ccc(S(=O)(=O)Nc3ccccn3)cc2)ccc1O | inactive | –
